1 molecule from ChEMBL document CHEMBL1961873, “Compounds: GSK PKIS; Assays: Nanosyn kinase panel” (2012) can be followed below.

The structures appear in SMILES notation.

Assay [1] deals with Sphingosine kinase 1 (Homo sapiens) (UniProt Q9NYA1). The conditions noted are these: at 1 µM.
The target in assay [2] is T1, Sphingosine kinase 2 (Homo sapiens) (UniProt Q9NRA0).
T1 sequence (whole entry): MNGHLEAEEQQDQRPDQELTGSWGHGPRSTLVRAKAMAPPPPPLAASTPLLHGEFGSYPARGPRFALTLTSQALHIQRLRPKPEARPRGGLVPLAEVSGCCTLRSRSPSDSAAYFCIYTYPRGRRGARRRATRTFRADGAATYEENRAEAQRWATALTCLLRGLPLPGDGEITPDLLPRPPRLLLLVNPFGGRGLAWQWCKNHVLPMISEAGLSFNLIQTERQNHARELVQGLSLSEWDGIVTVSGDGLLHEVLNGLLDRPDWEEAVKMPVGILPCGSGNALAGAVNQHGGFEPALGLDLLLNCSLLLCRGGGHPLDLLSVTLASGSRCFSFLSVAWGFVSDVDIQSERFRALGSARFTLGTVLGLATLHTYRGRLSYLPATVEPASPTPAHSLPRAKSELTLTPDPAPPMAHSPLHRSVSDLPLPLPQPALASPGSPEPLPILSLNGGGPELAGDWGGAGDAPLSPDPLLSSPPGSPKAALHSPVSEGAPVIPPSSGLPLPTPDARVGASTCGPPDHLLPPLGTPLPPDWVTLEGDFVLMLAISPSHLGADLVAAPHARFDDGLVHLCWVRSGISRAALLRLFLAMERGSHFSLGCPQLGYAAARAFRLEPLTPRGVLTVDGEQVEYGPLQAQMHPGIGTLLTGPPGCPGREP
Particulars: at 0.1 µM.

Assay [3] addresses T1, Sphingosine kinase 2 (Homo sapiens). Particulars: at 1 µM.
Assay [4] has as its target Casein kinase II subunit alpha (Homo sapiens) (UniProt P68400). Particulars: at 0.1 µM.
Assay [5] shares this target. Particulars: at 1 µM.
The target in assay [6] is T2, Inhibitor of nuclear factor kappa-B kinase subunit alpha (Homo sapiens) (UniProt O15111).
T2 sequence (whole entry): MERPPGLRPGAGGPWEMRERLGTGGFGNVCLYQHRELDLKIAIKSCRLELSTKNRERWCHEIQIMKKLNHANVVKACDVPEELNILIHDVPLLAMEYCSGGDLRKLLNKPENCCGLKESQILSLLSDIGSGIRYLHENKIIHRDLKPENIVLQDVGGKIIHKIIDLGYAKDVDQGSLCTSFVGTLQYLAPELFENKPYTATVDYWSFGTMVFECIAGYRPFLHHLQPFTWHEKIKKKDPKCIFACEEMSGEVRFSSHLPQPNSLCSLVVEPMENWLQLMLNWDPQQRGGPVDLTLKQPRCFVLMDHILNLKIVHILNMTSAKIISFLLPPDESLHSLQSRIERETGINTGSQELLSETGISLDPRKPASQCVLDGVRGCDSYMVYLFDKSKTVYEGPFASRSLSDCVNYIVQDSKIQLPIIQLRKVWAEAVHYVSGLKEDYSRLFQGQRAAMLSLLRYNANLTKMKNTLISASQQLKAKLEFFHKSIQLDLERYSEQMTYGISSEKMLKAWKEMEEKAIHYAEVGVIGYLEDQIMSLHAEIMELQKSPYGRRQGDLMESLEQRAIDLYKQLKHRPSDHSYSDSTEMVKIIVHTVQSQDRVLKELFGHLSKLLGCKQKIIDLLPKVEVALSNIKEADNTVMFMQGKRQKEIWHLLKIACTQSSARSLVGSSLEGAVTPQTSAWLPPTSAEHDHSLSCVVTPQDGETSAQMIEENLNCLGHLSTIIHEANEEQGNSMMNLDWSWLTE
Particulars: at 0.1 µM.

Assay [7] concerns the target T2, Inhibitor of nuclear factor kappa-B kinase subunit alpha (Homo sapiens). The conditions noted are these: at 1 µM.
The target in assay [8] is T3, Inhibitor of nuclear factor kappa-B kinase subunit beta (Homo sapiens) (UniProt O14920).
T3 sequence (whole entry): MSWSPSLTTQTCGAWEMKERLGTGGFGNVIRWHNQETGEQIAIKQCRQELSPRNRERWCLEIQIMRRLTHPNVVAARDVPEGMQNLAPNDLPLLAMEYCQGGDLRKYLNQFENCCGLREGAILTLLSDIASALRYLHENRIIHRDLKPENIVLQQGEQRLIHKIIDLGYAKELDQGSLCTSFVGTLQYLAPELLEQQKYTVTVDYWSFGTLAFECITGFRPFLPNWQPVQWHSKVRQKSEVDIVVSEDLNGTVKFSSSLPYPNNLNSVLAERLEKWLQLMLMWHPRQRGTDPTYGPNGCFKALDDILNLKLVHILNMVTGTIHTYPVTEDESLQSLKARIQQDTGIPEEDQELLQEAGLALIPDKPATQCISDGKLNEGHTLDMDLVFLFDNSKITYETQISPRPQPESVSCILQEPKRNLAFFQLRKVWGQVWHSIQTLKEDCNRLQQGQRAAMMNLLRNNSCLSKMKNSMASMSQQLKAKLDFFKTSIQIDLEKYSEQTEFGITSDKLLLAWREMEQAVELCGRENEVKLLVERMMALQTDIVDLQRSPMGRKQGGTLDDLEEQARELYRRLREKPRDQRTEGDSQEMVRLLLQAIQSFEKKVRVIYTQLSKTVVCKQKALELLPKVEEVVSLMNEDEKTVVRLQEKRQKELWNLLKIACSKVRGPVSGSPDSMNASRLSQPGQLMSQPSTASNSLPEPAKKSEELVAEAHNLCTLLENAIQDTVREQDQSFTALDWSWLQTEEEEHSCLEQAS
Particulars: at 0.1 µM.

The target of assay [9] is T3, Inhibitor of nuclear factor kappa-B kinase subunit beta (Homo sapiens). The conditions noted are these: at 1 µM.
In assay [10] the target is T4, Inhibitor of nuclear factor kappa-B kinase subunit epsilon (Homo sapiens) (UniProt Q14164).
T4 sequence (whole entry): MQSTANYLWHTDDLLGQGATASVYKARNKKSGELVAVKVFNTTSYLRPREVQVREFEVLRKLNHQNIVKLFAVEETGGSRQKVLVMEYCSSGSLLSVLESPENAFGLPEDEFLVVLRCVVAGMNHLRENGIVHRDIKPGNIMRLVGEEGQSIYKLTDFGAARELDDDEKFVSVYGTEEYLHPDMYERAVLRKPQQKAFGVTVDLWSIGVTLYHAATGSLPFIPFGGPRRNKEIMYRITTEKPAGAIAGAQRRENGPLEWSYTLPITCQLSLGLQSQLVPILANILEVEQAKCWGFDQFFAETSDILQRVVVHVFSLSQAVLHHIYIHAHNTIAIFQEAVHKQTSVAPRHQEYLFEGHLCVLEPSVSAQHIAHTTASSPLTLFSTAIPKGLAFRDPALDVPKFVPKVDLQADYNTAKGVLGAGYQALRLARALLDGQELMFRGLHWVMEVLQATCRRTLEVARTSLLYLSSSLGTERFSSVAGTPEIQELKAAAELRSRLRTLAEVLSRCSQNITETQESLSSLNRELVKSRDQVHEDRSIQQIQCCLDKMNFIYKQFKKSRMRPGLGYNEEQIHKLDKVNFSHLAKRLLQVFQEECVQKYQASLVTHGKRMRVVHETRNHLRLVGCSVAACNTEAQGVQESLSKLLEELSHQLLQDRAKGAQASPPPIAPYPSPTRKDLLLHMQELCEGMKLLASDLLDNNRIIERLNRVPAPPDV
Particulars: at 0.1 µM.

For assay [11], the target named is T4, Inhibitor of nuclear factor kappa-B kinase subunit epsilon (Homo sapiens). The conditions noted are these: at 1 µM.
Assay [12] deals with T5, Serine/threonine-protein kinase Nek1 (Homo sapiens) (UniProt Q96PY6).
T5 sequence (whole entry): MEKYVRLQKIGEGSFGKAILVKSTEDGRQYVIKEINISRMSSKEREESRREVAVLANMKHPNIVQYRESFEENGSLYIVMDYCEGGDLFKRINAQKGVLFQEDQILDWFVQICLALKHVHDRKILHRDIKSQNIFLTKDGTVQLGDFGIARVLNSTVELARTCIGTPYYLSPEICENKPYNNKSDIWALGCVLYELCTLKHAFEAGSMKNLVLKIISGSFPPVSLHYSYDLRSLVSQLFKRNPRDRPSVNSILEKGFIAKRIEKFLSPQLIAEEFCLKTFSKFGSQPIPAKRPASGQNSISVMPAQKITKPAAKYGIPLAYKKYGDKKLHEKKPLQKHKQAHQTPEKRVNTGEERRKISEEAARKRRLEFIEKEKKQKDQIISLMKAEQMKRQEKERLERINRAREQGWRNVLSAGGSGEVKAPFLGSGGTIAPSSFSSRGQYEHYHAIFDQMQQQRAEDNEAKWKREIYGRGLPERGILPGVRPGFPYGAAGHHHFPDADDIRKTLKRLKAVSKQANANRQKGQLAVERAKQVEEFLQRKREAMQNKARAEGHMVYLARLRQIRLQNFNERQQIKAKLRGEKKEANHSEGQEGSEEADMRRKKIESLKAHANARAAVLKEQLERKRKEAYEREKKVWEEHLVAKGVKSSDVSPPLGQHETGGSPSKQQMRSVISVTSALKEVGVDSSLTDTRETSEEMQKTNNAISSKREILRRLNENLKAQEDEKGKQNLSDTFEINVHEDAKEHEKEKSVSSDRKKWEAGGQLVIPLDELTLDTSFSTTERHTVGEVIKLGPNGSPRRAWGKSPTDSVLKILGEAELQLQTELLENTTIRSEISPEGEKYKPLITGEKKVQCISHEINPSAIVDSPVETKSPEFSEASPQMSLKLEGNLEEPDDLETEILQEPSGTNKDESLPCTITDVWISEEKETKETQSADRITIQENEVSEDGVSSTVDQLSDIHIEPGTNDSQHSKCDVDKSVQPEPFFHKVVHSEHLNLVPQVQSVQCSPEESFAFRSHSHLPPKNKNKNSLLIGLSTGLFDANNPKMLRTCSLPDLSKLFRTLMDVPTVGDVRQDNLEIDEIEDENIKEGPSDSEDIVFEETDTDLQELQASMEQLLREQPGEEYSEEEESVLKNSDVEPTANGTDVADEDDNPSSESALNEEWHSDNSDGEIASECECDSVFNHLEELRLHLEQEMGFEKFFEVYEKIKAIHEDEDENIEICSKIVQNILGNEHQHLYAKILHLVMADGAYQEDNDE
The conditions noted are these: at 0.1 µM.

Assay [13] addresses T5, Serine/threonine-protein kinase Nek1 (Homo sapiens). The conditions noted are these: at 1 µM.
Assay [14] addresses T6, Serine/threonine-protein kinase Nek2 (Homo sapiens) (UniProt P51955).
T6 sequence (whole entry): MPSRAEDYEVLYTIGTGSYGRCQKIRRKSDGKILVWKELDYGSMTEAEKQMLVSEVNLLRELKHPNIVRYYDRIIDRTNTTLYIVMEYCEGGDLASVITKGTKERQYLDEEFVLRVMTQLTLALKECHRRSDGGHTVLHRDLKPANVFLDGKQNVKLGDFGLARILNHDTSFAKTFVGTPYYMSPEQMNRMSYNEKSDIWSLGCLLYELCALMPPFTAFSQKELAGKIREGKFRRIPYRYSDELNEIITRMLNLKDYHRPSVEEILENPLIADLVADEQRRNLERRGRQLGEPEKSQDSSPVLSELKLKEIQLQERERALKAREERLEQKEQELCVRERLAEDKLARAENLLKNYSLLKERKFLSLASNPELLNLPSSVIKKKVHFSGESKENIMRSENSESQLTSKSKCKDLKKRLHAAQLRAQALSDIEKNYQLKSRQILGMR
Particulars: at 0.1 µM.

In assay [15] the target is T6, Serine/threonine-protein kinase Nek2 (Homo sapiens). The conditions noted are these: at 1 µM.
Assay [16] addresses Serine/threonine-protein kinase Nek6 (Homo sapiens) (UniProt Q9HC98). Particulars: at 0.1 µM.
Assay [17] has the same target. The conditions noted are these: at 1 µM.
Assay [18] concerns the target Serine/threonine-protein kinase Nek7 (Homo sapiens) (UniProt Q8TDX7). Particulars: at 0.1 µM.
Assay [19] has the same target. Particulars: at 1 µM.
For assay [20], the target named is T7, Serine/threonine-protein kinase Nek9 (Homo sapiens) (UniProt Q8TD19).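 Note: reported value is the mean percent inhibition of NEK9.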
T7 sequence (whole entry): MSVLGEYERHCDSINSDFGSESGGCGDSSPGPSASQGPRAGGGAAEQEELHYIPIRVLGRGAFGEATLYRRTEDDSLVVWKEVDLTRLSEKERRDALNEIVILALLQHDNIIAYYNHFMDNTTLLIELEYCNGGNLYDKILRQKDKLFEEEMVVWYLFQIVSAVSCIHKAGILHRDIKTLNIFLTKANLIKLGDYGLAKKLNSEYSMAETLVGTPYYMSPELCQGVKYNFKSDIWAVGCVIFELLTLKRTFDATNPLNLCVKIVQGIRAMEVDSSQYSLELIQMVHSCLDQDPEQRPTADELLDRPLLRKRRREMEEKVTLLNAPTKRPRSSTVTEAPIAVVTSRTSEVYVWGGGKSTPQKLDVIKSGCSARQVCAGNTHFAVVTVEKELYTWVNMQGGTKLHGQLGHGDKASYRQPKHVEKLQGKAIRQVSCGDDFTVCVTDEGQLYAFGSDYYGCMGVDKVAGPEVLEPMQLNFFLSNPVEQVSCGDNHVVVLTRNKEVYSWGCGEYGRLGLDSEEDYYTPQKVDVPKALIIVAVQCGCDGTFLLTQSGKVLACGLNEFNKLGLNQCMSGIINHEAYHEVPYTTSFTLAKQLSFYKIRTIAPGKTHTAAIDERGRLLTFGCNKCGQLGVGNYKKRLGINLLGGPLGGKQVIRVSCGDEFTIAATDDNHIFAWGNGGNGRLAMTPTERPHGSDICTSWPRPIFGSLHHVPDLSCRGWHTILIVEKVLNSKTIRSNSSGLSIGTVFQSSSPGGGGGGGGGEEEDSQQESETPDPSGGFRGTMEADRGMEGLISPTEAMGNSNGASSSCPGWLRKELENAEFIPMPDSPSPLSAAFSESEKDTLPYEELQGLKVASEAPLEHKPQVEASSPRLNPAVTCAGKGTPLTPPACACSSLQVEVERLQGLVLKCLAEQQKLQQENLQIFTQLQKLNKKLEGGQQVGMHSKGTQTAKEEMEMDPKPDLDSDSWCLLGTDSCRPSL
Particulars: at 0.1 µM.

Serine/threonine-protein kinase Nek7 (Homo sapiens), sequence (Q8TDX7 whole entry, looked up): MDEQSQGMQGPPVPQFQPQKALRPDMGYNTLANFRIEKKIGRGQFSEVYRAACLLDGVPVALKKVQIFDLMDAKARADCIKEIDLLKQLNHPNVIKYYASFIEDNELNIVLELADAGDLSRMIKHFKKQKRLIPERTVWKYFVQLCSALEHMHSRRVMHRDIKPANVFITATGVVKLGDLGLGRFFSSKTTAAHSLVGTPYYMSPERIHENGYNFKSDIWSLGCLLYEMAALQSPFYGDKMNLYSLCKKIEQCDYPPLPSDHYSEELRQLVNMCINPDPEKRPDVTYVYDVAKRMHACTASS
Serine/threonine-protein kinase Nek6 (Homo sapiens), sequence (Q9HC98 whole entry): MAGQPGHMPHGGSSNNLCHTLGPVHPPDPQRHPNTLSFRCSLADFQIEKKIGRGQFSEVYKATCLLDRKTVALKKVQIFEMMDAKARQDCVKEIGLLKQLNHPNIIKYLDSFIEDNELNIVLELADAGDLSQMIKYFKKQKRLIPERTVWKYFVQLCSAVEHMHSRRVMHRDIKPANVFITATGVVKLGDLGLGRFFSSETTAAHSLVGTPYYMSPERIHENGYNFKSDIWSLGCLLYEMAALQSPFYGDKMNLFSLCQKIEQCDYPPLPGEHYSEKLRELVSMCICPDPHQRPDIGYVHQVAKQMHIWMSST
Casein kinase II subunit alpha (Homo sapiens), sequence (P68400 whole entry, looked up): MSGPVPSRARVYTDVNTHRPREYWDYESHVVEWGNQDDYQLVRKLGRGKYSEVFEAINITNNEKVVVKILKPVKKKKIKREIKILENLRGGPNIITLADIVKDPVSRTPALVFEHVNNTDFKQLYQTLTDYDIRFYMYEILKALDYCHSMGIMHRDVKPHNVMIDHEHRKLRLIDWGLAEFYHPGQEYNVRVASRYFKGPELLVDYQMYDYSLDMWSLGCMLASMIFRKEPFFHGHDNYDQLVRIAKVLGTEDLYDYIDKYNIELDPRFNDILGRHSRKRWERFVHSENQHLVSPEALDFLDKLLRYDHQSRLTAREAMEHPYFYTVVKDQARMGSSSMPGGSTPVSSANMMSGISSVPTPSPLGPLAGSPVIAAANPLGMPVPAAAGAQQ
Sphingosine kinase 1 (Homo sapiens), sequence (Q9NYA1 whole entry): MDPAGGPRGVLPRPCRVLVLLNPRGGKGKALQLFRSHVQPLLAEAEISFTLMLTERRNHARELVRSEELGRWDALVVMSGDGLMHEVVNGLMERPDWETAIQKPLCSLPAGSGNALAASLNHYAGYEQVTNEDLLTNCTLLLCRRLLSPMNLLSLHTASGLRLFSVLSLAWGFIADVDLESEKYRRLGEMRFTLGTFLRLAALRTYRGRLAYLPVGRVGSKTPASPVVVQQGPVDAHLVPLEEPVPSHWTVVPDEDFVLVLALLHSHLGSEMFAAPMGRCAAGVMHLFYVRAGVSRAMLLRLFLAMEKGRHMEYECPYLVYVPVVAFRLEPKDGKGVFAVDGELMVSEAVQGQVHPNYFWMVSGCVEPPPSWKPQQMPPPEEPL

The term inhibition denotes the relative decrease from the control value, in per cent. As for `COC(=O)Nc1nc2ccc(Oc3ccc(NC(=O)Nc4cc(C(F)(F)F)ccc4F)cc3)cc2s1`, the inhibition is -3.33% in [1]; 0.51% in assay [2]; -0.44% in assay [3]; -0.3% in assay [4]; 1.75% in assay [5]; 4.91% in assay [6]. Besides, the inhibition in assay [7] is -0.96%; in assay [8] it was 3.58%; in assay [9] it was -1.14%; in assay [10] it was -0.11%; in [11], -1.19%; in assay [12], 1.14%. For the same molecule, the inhibition was 1.38% in assay [13]; -0.09% in assay [14]; 0.69% in [15]; -1.08% in [16]; -4.58% in assay [17]; 1.35% in [18]. In addition, the figures for the inhibition in [19] and in [20] were 0.53% and -1.57%, respectively.
